Source: PubChem BioAssay
In the library only some 17% were active in any assay of this set; here they are far more common.
ATXN2 expr inh: ATXN2 expression inhibition. AID 1745845. 360,000 compounds, 0.72% hits. Potency, µM (highest dose often 57 µM), usual class: inhibitors. HEK-293 ATXN2-luciferase reporter, luminescence, 24 h; also: nearly all actives have a fitted effect of over 55% in size
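qHTS (up to 57 uM final) was run with 24 h compound exposure of reporter cells at 37 °C. Each well was multiplexed: SteadyGlo luminescence measured ATXN2-luciferase expression after a fluorogenic Gly-Phe-AFC viability readout (25 uM final).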
DT40 TDP1 CPT: growth inhibition of DT40 Tdp1-/-;hTDP1 cells with camptothecin (screen for TDP1 inhibitors) | Potency, µM (doses to about 46.2 µM), hits mostly inhibitors | chicken DT40 Tdp1-/-;hTDP1 cells + 20 nM CPT, ATP luminescence, 48 h | 420,000 compounds, 12% hits | AID 686979; also: nearly all actives have a fitted effect of over 55% in size
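Chicken DT40 Tdp1-/- cells stably complemented with human TDP1 were seeded at 400 cells/well in medium containing 20 nM camptothecin, exposed to pin-transferred compounds, and grown at 37 °C for at least 48 hr. Viability was read as ATP luminescence.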
TDP1 cell noCPT: qHTS for Inhibitors of human tyrosyl-DNA phosphodiesterase 1 (TDP1): qHTS in cells in absence of CPT; DT40 Tdp1-/- hTDP1 cells, no CPT, ATP luminescence, 48 h; Potency, µM (highest dose often 46.2 µM), actives largely listed as inhibitors; 420,000 compounds, 15% hits; AID 686978, 2013; also: nearly all actives have a fitted effect of over 55% in size
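Growth kinetics read by CellTiter-Glo luminescence after ≥48 hr at 37 °C. Cells: DT40 Tdp1-/- stably carrying human TDP1, 400 per well, compound exposure in the absence of CPT (DMSO vehicle).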
HepG2 viability: HepG2 cytotoxicity, counter-screen for TGF-b inhibitors; HepG2 CAGA-GFP viability, ATP luminescence, 18 h; Potency, µM (highest dose often 46.1 µM), most hits filed as cytotoxic; 410,000 compounds, 0.76% hits; AID 588856
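CellTiter-Glo luminescence gave cytotoxicity after 18 hours at 37 degrees C. The cells were HepG2 CAGA-GFP in 1% FBS DMEM, stimulated with 500 pg/mL TGF-beta after compound addition. %Activity was normalised to no-cell wells (complete cell-killing) and DMSO (no toxicity), and curves were fitted and classified.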
TGFb SMAD3 inh: inhibitors of TGF-b signaling. HepG2 CAGA-GFP TGF-b/SMAD3 reporter, GFP fluorescence, 18 h; TGF-beta stimulated, 500 pg/mL final. Potency, µM (top dose mostly 46.1 µM), actives largely listed as inhibitors. 410,000 compounds, 1.2% hits; also: nearly all actives have a fitted effect of over 65% in size
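Cell-based qHTS in HEPG2 carrying a CAGA-GFP Smad reporter; compounds added before 500 pg/mL final TGF-beta, 18 h incubation at 37 degrees C, GFP fluorescence quantified per cell by imaging cytometry.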
ATXN viability: viability counter-screen for ATXN expression inhibitors. S2 cells (HEK-293 line with an ATXN2-luciferase reporter) viability, CellTiter-Fluor protease fluorescence, 24 h. Potency, µM (titrated, usually from 56.7 µM), most hits filed as cytotoxic. 400,000 compounds, 0.49% hits. AID 651635; also: nearly all actives have a fitted effect of over 40% in size
Numbers stand for hits; – = inactive; ? = inconclusive; · = not tested or not shown. Calls follow the shape of the dose curve; as a rule, active = well fitted curve in the direction sought with a large enough effect; inconclusive = small, poorly fitted or top-dose-only effect, or another doubt; inactive = no such curve, though single readings can be large; an effect the other way counts as inactive or inconclusive.

SMILES	ATXN2 expr inh	DT40 TDP1 CPT	TDP1 cell noCPT	HepG2 viability	TGFb SMAD3 inh	ATXN viability
O=C(CN1C(=O)COc2ccc(S(=O)(=O)N3CCOCC3)cc21)N1CCN(c2ccccc2)CC1	–	·	·	–	–	–
Cc1ccsc1/C=N/n1c(-c2ccccn2)n[nH]c1=S	–	–	–	–	–	–
Cc1ccc(NC(=O)c2cnc(N3CCCCC3)c3ccccc23)cc1Cl	·	21µM	?	–	–	·
O[Si](CCCN1CCCCC1)(c1ccc(F)cc1)C1CCCCC1 (stereo not given)	–	?	26µM	–	–	–
COc1cccc(C(=O)NC2CCN(CC(=O)Nc3cccc(C)c3C)CC2)c1	·	–	?	–	–	–
Cc1cc(NC(=O)CSc2nc(-c3ccco3)cc(C(F)(F)F)n2)no1	–	0.58µM	0.73µM	–	–	?
CCOc1ncccc1C(=O)OCCCC(=O)c1ccc(Br)cc1	·	–	?	–	–	–
O=C(CO)N1CCC(c2[nH]nc(-c3ccc(Cl)cc3)c2-c2ccncn2)CC1	–	·	·	·	·	·
O=C(CCN1C(=O)c2ccccc2Sc2ncccc21)Nc1ccc(F)cc1	·	16.4µM	?	–	?	·
CCCC(=O)N1CCN(c2ccc(NC(=O)c3sc4ccccc4c3Cl)cc2)CC1	?	–	?	–	–	?
O=c1c2c(O)cc(O)cc2oc2ccc(O)c(O[C@@H]3O[C@H](CO)[C@@H](O)[C@H](O)[C@H]3O[C@H]3O[C@H](CO)[C@@H](O)[C@H](O)[C@H]3O)c12	–	–	–	–	–	–
CC(C)C(NC(=O)COc1ccc2ccccc2c1)C(=O)N/N=C/C=C/c1ccccc1 (stereo not given)	–	13µM	?	–	–	–
O=C(C1CCC(CNc2c(N3CCCCC3)c(=O)c2=O)CC1)N1CCc2ccccc2C1 (stereo not given)	–	?	16.4µM	–	–	–
O=c1c(-c2ccc(Cl)cc2)nc2cnc(N3CCNCC3)nc2n1Cc1cccs1	·	6.5µM	21µM	·	·	·
Cc1cccc(-n2ncc(C(=O)NCc3ccc4c(c3)OCO4)c2C2CCN(C(=O)OC(C)(C)C)CC2)c1	·	?	?	–	–	·
CC(C)C(=O)Nc1nnc(CCN2CCCCC2)s1	–	–	–	–	?	–
CCOc1ccccc1Nc1nc(-c2sc(NC(=O)c3ccco3)nc2C)cs1	?	15µM	15µM	–	–	?
Cn1cc(-c2nc3cnc(N4CCNCC4)nc3n(Cc3ccc(F)cc3)c2=O)c2ccccc21	·	5.2µM	7.3µM	·	·	·
CCOC(=O)N1CCN(Cc2nc3cc(NC(=O)c4ccccc4OC)ccc3n2C(C)C)CC1	·	3.7µM	2.3µM	–	–	·
CCC1CN(CCNC(=O)c2ccc(N3CCOCC3)cc2)Cc2cc(OC)ccc2O1 (stereo not given)	·	–	–	·	·	–
O=C(OCC(=O)N1CCOCC1)c1ccccc1O	–	–	–	–	–	–
CCOc1ccc(NC(=O)OCCN2CCN(CCc3ccccc3)C(C)C2)cc1 (stereo not given)	–	?	?	–	–	?
O=C(Nc1cccc(-c2cscn2)c1)C1CCN(Cc2ccccn2)CC1	·	?	?	–	–	–
COc1ccc(C(=O)CSc2nnc(Cn3cnc4ccccc43)o2)cc1	–	8.2µM	16µM	–	–	–
CCc1ccc(NC(=O)CC2C(=O)N(c3cccc(OC)c3)C(=O)N2Cc2ccc(F)cc2)cc1 (stereo not given)	·	23.1µM	18.4µM	–	?	·
SMILES	ATXN2 expr inh	DT40 TDP1 CPT	TDP1 cell noCPT	HepG2 viability	TGFb SMAD3 inh	ATXN viability
O=C(Cn1ncc2c(=O)oc3ccccc3c21)Nc1cc(F)ccc1F	–	–	–	–	–	–
CCSc1nnc2c(n1)OC(c1sccc1C)N(C(C)=O)c1ccccc1-2 (stereo not given)	–	?	13µM	–	?	–
Cc1ccc(CSCc2ccc(C(=O)NCCCN3CCOCC3)o2)cc1	–	?	6.51µM	–	–	–
COc1ccccc1N1CCN(C(=O)CSc2nc3ccccc3nc2Cc2ccccc2)CC1	–	23.1µM	23.1µM	–	–	?
CCC/C=C1/CCCOC(C(=O)NCC2CC2)(C(F)(F)F)C1 (stereo not given)	·	·	·	–	–	·
CCOC(=O)C1=C(C)N=c2s/c(=C/c3ccc(OCC(=O)O)cc3)c(=O)n2C1c1ccc(OC)cc1OC (stereo not given)	·	–	–	–	–	·
CC(=O)CC1OC(=O)C(Br)=C1NCc1ccccc1 (stereo not given)	?	0.92µM	1.5µM	7.9µM	10µM	·
COc1ccc(Nc2c3c(nc4ccccc24)CCC3)cc1Cl	?	11.6µM	18.4µM	–	?	·
Cc1noc(C)c1-c1ccc(C(=O)NCCC(F)(F)F)c2occc12	–	15µM	?	–	–	–
CN(C)C(=S)Nc1cccc(F)c1	·	–	–	–	–	?
COc1cccc(CN2CCC2(C)C(=O)Nc2ccc(C)cc2)c1F (stereo not given)	–	16µM	23µM	–	–	–
COc1ccc(NCc2nnc(SCC(=O)c3ccc(OC)cc3)o2)cc1	–	?	16µM	–	–	–
O=c1cc(-c2ccco2)oc2c1ccc1ccccc12	–	–	–	–	–	–
CCOc1cc2[nH]c(=O)n(CCC(=O)N3CCN(c4cccc(Cl)c4)CC3)c(=O)c2cc1OCC	–	?	?	–	–	–
COc1ccc2c(c1OC)CN(C)CCc1cc3c(cc1C(O)C2)OCO3 (stereo not given)	–	?	?	–	–	–
Cc1onc(-c2ccccc2Cl)c1C(=O)Nc1ccccc1	–	12µM	?	–	–	–
CCCCCCc1cc2cc(S(=O)(=O)c3ccc(Cl)cc3)c(=O)oc2cc1O	?	?	?	–	11µM	·
